Results with a measured potency or affinity are listed apart. Calls of active or inactive are those of the source.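 How the source made its calls: active means earlier screen potentiator hit that boosts the TRPC4 ion channel at some dose, with a dose response; inactive means no potentiation, no dose response, or not a prior hit.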
Target: Short transient receptor potential channel 4 (Mus musculus) (UniProt Q9QUQ5)
Test: TRPC4 positive allosteric modulators, dose response, cell-based, HEK293 TRPC4/mu-opioid, Fluo-4 calcium, EC20 DAMGO (AID 434941);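 further: calcium entry triggered by an EC20 dose of DAMGO at the co-expressed mu-opioid receptor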
Conditions: HEK293 TRPC4/mu-opioid cells, Fluo-4 calcium fluorescence; series mostly up to 20 µM

Short transient receptor potential channel 4 (Mus musculus), sequence (Q9QUQ5 whole entry, looked up): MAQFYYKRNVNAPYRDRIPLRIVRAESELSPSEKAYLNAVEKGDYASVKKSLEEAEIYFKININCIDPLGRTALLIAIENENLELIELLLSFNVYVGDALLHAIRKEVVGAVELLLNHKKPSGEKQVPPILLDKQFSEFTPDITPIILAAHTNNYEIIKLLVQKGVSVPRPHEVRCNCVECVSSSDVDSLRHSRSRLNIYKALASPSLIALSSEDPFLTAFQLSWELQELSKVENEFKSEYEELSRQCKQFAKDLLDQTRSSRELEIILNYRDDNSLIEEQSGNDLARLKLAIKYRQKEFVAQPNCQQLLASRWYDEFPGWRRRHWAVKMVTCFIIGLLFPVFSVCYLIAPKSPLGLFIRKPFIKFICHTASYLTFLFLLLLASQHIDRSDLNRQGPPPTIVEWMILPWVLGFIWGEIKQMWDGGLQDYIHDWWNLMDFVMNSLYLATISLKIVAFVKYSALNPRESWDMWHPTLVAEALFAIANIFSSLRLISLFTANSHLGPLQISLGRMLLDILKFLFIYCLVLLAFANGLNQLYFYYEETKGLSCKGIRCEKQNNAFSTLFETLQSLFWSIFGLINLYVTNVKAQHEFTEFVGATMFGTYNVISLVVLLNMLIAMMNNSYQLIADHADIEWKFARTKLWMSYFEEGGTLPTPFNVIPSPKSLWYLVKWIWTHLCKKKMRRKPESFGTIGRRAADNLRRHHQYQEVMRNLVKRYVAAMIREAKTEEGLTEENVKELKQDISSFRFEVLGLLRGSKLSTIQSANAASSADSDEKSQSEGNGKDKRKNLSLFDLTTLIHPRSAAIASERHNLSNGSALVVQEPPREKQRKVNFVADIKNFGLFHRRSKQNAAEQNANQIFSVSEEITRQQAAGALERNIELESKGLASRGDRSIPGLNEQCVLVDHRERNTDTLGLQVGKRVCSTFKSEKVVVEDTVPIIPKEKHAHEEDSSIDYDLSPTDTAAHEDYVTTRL

outcome, inactive:
COc1ccc(-n2c3c(cc(C(=O)NNc4ccccc4)c2=O)C(=O)CC(C)(C)C3)cc1, O=C(c1sc2ccccc2c1Cl)N(Cc1ccccc1)C1CCS(=O)(=O)C1 (configuration not stated), CN(C)C(CNC(=S)Nc1ccc(Cl)cc1)c1cccnc1 (configuration not stated), O=C1/C(=C\c2cc([N+](=O)[O-])ccc2O)SC(=S)N1Cc1ccc(Cl)cc1, Cc1ccc(C(=O)NNC(=S)NC(=O)COc2ccccc2)cc1, CCCCCc1c(O)nc(SCCN(C)C)[nH]c1=O, CC1CC(C)CN(CCCNS(=O)(=O)c2cc(Br)cc3c2N(C(=O)C2CC2)CC3)C1 (configuration not stated), CN1C2C=C(N(CCc3ccccc3)C(=O)c3ccc(Cl)cc3)CC1CC2 (configuration not stated), Cc1ccccc1C(=O)NNC(=S)NC(=O)COc1ccccc1, CCOC(=O)C1(CC2CCCCO2)CCN(Cc2cc(F)ccc2-n2cccn2)CC1 (configuration not stated), Cc1ccc(NC(=O)CCN2CCC(Cc3ccccc3)CC2)cc1, CCCn1ncc(CN2CCC(n3nccc3NC(=O)CCc3ccccc3)CC2)c1C, Cc1sc2ncnc(NCC(c3ccco3)N(C)C)c2c1C (configuration not stated), CCCN(CCC)CCNC(=O)CCC(=O)Nc1ccc2nc(N3CCOCC3)cc(C)c2c1, CCN1CCN(c2c(Cl)cccc2NC(=O)c2ccc([N+](=O)[O-])cc2)CC1, CN1CCN(c2ccc(NC(=O)c3ccc(-c4cccc([N+](=O)[O-])c4)o3)cc2)CC1, OCCC1CN(Cc2ccccc2-c2ccco2)CCN1Cc1ccccc1 (configuration not stated)

From PubChem BioAssay
